Screens deposited in PubChem by several laboratories.
Mcl1-Bid inh: Mcl-1/Bid binding inhibitors, primary screen, biochemical, TR-FRET, 1536-well | inhibition, % at 21.7 µM | AID 1021, 2008 | TR-FRET Mcl-1/Bid-Dy647 peptide binding | 220,000 tested, 0.97% active;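 active means compounds that cut the binding signal by more than half at the single screening dose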;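 further: His-tagged Mcl-1 with europium anti-His antibody binding Bid BH3 peptide; 0% = Mcl-1 plus peptide wells and 100% = peptide-only wells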
Target sequence (Q07820 whole entry, looked up): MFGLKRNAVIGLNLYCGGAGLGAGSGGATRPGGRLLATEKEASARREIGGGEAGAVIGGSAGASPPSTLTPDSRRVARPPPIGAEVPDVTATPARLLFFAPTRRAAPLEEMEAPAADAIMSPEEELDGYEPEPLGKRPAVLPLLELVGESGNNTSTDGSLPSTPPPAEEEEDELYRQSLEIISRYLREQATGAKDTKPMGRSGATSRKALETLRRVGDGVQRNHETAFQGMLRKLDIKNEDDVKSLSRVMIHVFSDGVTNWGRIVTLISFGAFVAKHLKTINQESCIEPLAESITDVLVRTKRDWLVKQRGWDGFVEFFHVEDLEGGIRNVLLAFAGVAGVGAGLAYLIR
Mcl1-Noxa inh: Mcl-1/Noxa binding inhibitors, primary screen, biochemical, TR-FRET, 1536-well. Induced myeloid leukemia cell differentiation protein Mcl-1 (Homo sapiens), Q07820. TR-FRET Mcl-1/Noxa peptide binding, 2 h. inhibition, % at 21.7 µM. 220,000 tested, 1.5% active. AID 1022, 2008;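 active means compounds that cut the protein-peptide binding signal by more than 50% relative to plate controls in a single-dose test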;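 further: His-tagged Mcl-1 with rhodamine Noxa BH3 peptide and terbium anti-His antibody; 0% = Mcl-1 plus Noxa peptide wells and 100% = peptide-only wells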
14-3-3 Bad inh: inhibitors of 14-3-3 zeta/Bad binding, primary screen, biochemical, TR-FRET, bovine 14-3-3 zeta; AID 781, 2007; 220,000 tested, 0.71% active; TR-FRET 14-3-3zeta/Dy647-pBad peptide displacement, 1 h; 14-3-3 protein zeta/delta (Bos taurus), P63103; inhibition, % at 21.7 µM;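 active means inhibition above about 70%, limit read from the data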;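 further: 0% = full 14-3-3 plus peptide FRET controls and 100% = background without 14-3-3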
Target sequence (P63103 whole entry, looked up): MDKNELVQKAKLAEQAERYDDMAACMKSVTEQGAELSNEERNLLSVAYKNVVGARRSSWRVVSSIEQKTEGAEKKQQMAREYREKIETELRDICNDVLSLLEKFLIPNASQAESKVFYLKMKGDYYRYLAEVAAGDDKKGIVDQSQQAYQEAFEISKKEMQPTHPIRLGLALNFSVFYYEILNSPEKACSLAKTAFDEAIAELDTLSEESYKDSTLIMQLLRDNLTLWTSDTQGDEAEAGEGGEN
p47phox inh: p47phox/p22phox peptide binding inhibitors, primary screen, biochemical, uHTS, NADPH oxidase regulatory subunit; inhibition, % at 24.7 µM; 220,000 tested, 0.53% active; Neutrophil cytosol factor 1 (Homo sapiens), P14598; AID 1274, 2008; fluorescence polarization, 2 h;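 active means inhibition above about 30%, limit read from the data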;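 further: 0% = p47phox with labelled peptide and 100% = labelled peptide alone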
m-calpain inh: inhibitors of pig calpain II, primary screen, biochemical, fluorogenic peptide substrate, 1536-well; 220,000 tested, 0.37% active; inhibition, % at 16 µM; purified calpain II, 30 min;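 active means inhibition above about 50%, limit read from the data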
Mcl-1 Bim block: inhibitors of Bim peptide binding to Mcl-1, primary screen, biochemical, bead-based flow cytometry, multiplex. Bim peptide-Mcl-1 binding. inhibition, % at 10 µM. AID 1009, 2008. Induced myeloid leukemia cell differentiation protein Mcl-1 (Homo sapiens), Q07820. 190,000 tested, 0.1% active; in the data active means inhibition above about 40%;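 further: 0% = no compound tracer wells and 100% = peptide blocker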
* hit, by the source's call; . = no result given; [ ] = remark or other dose. A selection: hits, their analogues and other compounds. The true share with any hit is near 3.4%.

SMILES	Mcl1-Bid inh	Mcl1-Noxa inh	14-3-3 Bad inh	p47phox inh	m-calpain inh	Mcl-1 Bim block
COc1cc2nc(SCc3ccc(C(F)(F)F)cc3)n(Cc3cccs3)c(=N)c2cc1OC	-12	-4	-16	-20	-8	0
CC1CCc2c(C(=O)Nc3ccc(N4CCOCC4)cc3)csc2C1 (stereo unspecified)	-3	67*	5	-6	-25	-1
O=C(Nc1ccc(S(=O)(=O)NC2=NCCCCC2)cc1)c1ccccc1Cl	-22	3	5	-5	-19	.
O=C(O)c1ccc(S(=O)(=O)c2ccc(Sc3ccc(C(=O)O)c(C(=O)O)c3)cc2)cc1	-4	35	12	-14	-12	0
NC(=S)Nc1cccc2[nH]ccc12	-45	13	-9	-9	-2	0
COC(=O)c1cc(O)cc(OC)c1Oc1cc(C)cc(O)c1C(=O)O	-98	85*	62	-5	2	.
O=C(Cc1ccccc1)NNC(=O)Nc1ccccc1	9	27	2	6	5	-1
Cc1ccc(S(=O)(=O)NC(=O)Nc2ccc(OC(F)F)cc2)cc1	-28	-7	1	-8	3	.
CC(C)(C)OC(=O)C1C(=O)CC(C)(O)C(C(=O)OC(C)(C)C)C1c1cccnc1 (stereo unspecified)	-17	-3	80*	-9	-22	1
Clc1ccc(/C=N/Nc2nc(Cl)nc3ccccc23)cc1	-24	13	3	70*	-17	0
CN(C)C(=S)Nc1ccc2c(c1)OCCO2	-21	6	2	-19	4	.
O=C(Cn1nc(Cl)nc1Cl)c1cc2ccccc2oc1=O	39	24	9	-8	-43	-1
Cc1ccc(/C=C/S(=O)(=O)Nc2ccc(C)cc2)cc1	9	7	-15	-18	-10	-1
CC1(C)C(=O)Nc2ccccc2N1C(=O)COC(=O)C1CCCCC1	-3	-1	-6	32*	6	-5
Cc1ccc2nc(NC(=O)c3cccc(-c4cc5ccccc5oc4=O)c3)sc2c1	75*	32	59	23	-50	-1
CCCNS(=O)(=O)c1ccc2c(c1)n(C)c(=O)n2C	-53	1	84*	-3	17	3
CCCOc1ccc(-c2c(C(=O)N/N=C/c3ccc(OCC)cc3)nnn2-c2nonc2N)cc1	-22	-1	-6	-18	-348	-5
C(=N\Nc1nc(Nc2ccccc2)nc(N2CCCCC2)n1)/c1ccco1	-20	21	-9	135*	-43	0
COc1ccc(C(=O)N[C@H](C(=O)OCC(=O)NC(=O)c2cccn2C)C(C)C)cc1	-10	0	2	-6	15	-1
CCN(CC)S(=O)(=O)c1cccc(C(=O)N[C@H](C(=O)O)C(C)C)c1	7	3	16	92*	21	-2
CC1(C)C2CCC(C2)C1C/C=N/NC(N)=S (stereo unspecified)	-85	4	-15	1	-10	.
CCOC(=O)COc1ccc(C(=O)Nc2cccc(Cl)c2C)cc1	-12	-5	-6	5	2	0
O=C(Nc1cccnc1)c1ccc(S(=O)(=O)c2ccc(Cl)cc2)cc1	-19	7	85*	-13	6	0
CC(C)(C)C1CCc2c(C(=O)NNC(=O)CCC(=O)O)csc2C1 (stereo unspecified)	-8	104*	-1	-4	-15	-6
c1csc(Cc2nn3c(-c4n[nH]c5c4CCC5)nnc3s2)c1	-17	54*	0	-12	-106	2
SMILES	Mcl1-Bid inh	Mcl1-Noxa inh	14-3-3 Bad inh	p47phox inh	m-calpain inh	Mcl-1 Bim block
CCOc1nc(NCCO)nc(Nc2cc(Cl)ccc2OC)n1	-23	13	-11	-14	18	1
CN(C)S(=O)(=O)c1cccc(NC(=O)COC(=O)c2cc3ccccc3oc2=O)c1	80*	24	26	-4	11	.
COc1ccc(N2CCC(CNC(=S)Nc3cccc(OC)c3)C2)cc1 (stereo unspecified)	-58	75*	2	-13	27	3
CCOc1ccc(OCC)c2sc(C)nc12	-5	2	3	59*	-78	1
C=CCC1(N(C(C)=O)c2ccccc2C)CCCCC1	2	-5	-13	-1	7	1
CCn1c(=O)c(C(=O)NCCNCCO)c(O)c2ccccc21	52*	11	.	-87	-38	-1
COc1ccc(C2=NN(c3ccccc3)C(=O)/C2=C\c2ccc(O)c(OC)c2)cc1	-31	52*	7	-21	4	3
Cc1[nH]c2ccccc2c1/C=N/NC(=S)NCc1ccccc1	-46	6	-6	-42	64*	-3
COc1ccc(C)cc1NC(=O)C(c1ccccc1)N1CCNC(=O)C1 (stereo unspecified)	-9	-6	1	3	17	-1
COc1ccc(NC(=O)CC2(CC(=O)O)CCCC2)cn1	-27	1	-1	-2	-16	-2
COC(=O)c1c(NC(=S)Nc2ccc(CC(=O)O)cc2)sc(C)c1C	-81	72*	-17	-8	-43	-5
Cc1cnc(NC(=O)C(C)N2CCN(C)CC2)s1 (stereo unspecified)	5	20	12	3	-31	-3
O=C(/C=C/c1ccco1)Nc1cccc(NC(=O)/C=C/c2ccco2)n1	-67	72*	-21	-33	-55	-3
Cn1cnnc1SCC(=O)Nc1nc(-c2ccccc2)cs1	-5	56*	-2	-12	-13	-2
Cc1cc(/C=C(/C#N)c2nc3ccccc3[nH]2)c(C)n1-c1ccccc1C(=O)O	-64	31	26	-23	10	0
Cc1ccc(F)cc1NC(=O)c1ccc(NS(=O)(=O)c2ccc(Br)s2)cc1	5	13	2	-14	6	-4
Cc1ccc2oc(C(F)(F)C(F)F)cc(=O)c2c1	88*	-13	34	-13	-25	.
O=C1c2cccc3cccc(c23)C(=O)N1c1ccc2ncccc2c1	8	-13	74*	35*	-13	6
NNC(=O)c1cnn(-c2ccccc2)c1-n1cccc1	-46	22	-1	-10	-16	-5
CCOC(=O)CSC1=N/C(=C\c2ccc(OC)c(OC)c2)C(=O)N1C	-36	16	74*[fluorescence artefact?]	-13	7	-3
COc1ccc(/C=C2\SC(=O)N(CC(=O)NNC(=O)c3ccccc3O)C2=O)cc1OC	60*	53*	21	34*	-177	-6
O=C(/C=C/c1c(Cl)nc2ccccn12)Nc1ccc(F)cc1	-20	9	-6	-7	-149	3
CN(C)c1ccc(/C=N/N2CCN(c3ccccn3)CC2)cc1	-26	17	-2	8	7	.
